Source: PubChem
An excerpt weighted towards active compounds, which were near 22% of everything screened.
cytoskel mod: alters cytoskeleton assembly in HUVEC cells; HUVEC TNFa F-actin phalloidin imaging, high content; inhibition, % at 2 µM; actives 0.18% (n = 91,000);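 active = inhibition above the batch mean plus 3 SD and confirmed as a hit by visual image inspection, cut at about 30% in these data, passing the limit was not always enough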
CYP2C9 activ: CYP2C9 (human) activation; P11712; recombinant CYP2C9, luciferin-H conversion, luminescence; stronger effect = higher value; factor 1 = untreated enzyme, 0 = blocked; activation factor at 5 µM; actives 1.4% (n = 96,000);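 active = activation factor of 2 or more for CYP2C9 at a 5 µM dose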
Target sequence (P11712 whole entry, looked up): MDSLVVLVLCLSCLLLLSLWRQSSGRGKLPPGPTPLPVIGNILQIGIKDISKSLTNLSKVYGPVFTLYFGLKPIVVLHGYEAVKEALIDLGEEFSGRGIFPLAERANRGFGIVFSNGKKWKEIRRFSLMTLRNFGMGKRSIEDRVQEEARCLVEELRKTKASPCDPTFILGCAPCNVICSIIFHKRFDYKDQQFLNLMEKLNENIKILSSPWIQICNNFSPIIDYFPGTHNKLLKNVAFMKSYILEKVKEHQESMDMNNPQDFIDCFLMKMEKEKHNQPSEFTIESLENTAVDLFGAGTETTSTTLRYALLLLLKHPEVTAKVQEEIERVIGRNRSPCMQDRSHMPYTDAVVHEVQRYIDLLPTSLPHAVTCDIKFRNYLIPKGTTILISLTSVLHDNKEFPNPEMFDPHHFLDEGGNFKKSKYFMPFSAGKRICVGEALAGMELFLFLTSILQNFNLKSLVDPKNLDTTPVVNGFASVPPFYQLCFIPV
CYP2C19 inh: blocks human cytochrome P450 2C19; P33261; CYP2C19 Supersomes, luciferin-H EGE luminescence, 30 min; inhibition, % at 5 µM; actives 21% (n = 96,000);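 active = CYP2C19 inhibition above a set limit at 5 µM in the primary screen, cut at about 50% in these data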
E-sel TNF inh: blocks E-selectin expression induced by TNF alpha; AID 1246; actives 0.71% (n = 120,000); inhibition, % at 2 µM; HUVEC TNFa-induced E-selectin immunofluorescence, high content;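 active = inhibition above the batch mean plus 3 SD, and confirmed as a hit on visual image review, cut at about 43% in these data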
CYP2C19 activ: cytochrome P450 2C19 (human) activation; AID 1025; P33261; activation factor at 5 µM; 96,000 tested, under 10 active; recombinant CYP2C19, luciferin-H EGE luminescence; stronger effect = higher value; 0 = fully inhibited enzyme, 1 = untreated enzyme;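 active = activation factor of at least 2 at 5 µM in the primary screen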
CYP2C9 inhib: blocks human cytochrome P450 2C9; inhibition, % at 5 µM; CYP2C9 Supersomes, luciferin-H conversion, luminescence; actives 20% (n = 96,000); AID 777;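 active = blocking of liver enzyme CYP2C9 beyond about 50% at 5 µM, limit read from the data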
Hits are given with their value; – = inactive; ? = inconclusive; · = no result shown.

SMILES | cytoskel mod | CYP2C9 activ | CYP2C19 inh | E-sel TNF inh | CYP2C19 activ | CYP2C9 inhib
CCc1ccc(NC(=O)C2CCN(S(C)(=O)=O)CC2)cc1 | · | – | – | – | – | –
CCOC(=O)Cn1c(=O)oc2cc(S(=O)(=O)N3CCCc4ccccc43)ccc21 | – | – | 77 | · | – | 77
O=C(CSc1nnc2scc(-c3ccccc3)n12)NCc1ccco1 | · | · | · | – | · | ·
CCOc1ccc(NC(=O)c2ccc(CNc3c(NC4CCCCC4)c(=O)c3=O)cc2)cc1 | – | – | – | – | – | –
CCCCn1nc2cc(C(=O)NCc3ccccc3OC)ccc2c1OCC | – | – | – | · | – | 56
Cc1cccc(NS(=O)(=O)c2ccc(NC(=O)CN(c3cc([N+](=O)[O-])ccc3C)S(C)(=O)=O)cc2)c1 | · | · | · | – | · | ·
COc1ccc(/C=N/NC(=O)c2ccoc2C)cc1COc1ccc(Cl)cc1 | – | – | – | – | – | –
Cc1cccc(C)c1-n1c(C)cc(/C=N/NC(N)=S)c1C | – | – | 91 | – | – | 93
Cc1cc(C(=O)N2CCC(C(F)(F)F)n3nccc32)on1 (stereo not drawn) | – | – | – | – | – | –
Cn1c(=O)[nH]c(=O)c2c1nc(N1CCCC1)n2CCCSc1nnnn1-c1ccccc1 | · | · | · | – | · | ·
CCOC(=O)C1=C(C)Nc2sc(C(=O)c3ccc(F)cc3)c(N)c2C1c1ccc(C(=O)OC)cc1 (stereo not drawn) | · | · | · | – | · | ·
Cc1ccc(NC(=O)CSc2ncc(-c3ccccc3)n2C(=O)c2ccccc2)cc1 | – | – | 69 | – | – | 59
COCCn1c(SCC(=O)NCc2ccco2)nc2cccnc21 | – | – | 54 | – | – | –
O=S(=O)(Nc1ccc(N2CCOCC2)cc1)c1ccc(Cl)s1 | – | – | 100.3 | – | – | 100.3
COc1ccc(CCn2c(SCC(=O)Nc3cc(C)on3)nc3ccsc3c2=O)cc1OC | – | – | 54 | · | – | 60
COc1ccc(S(=O)(=O)N(CC(=O)Nc2ccc3c(c2)OCO3)c2ccccc2OC)cc1 | – | – | – | – | – | 72
Cc1ccc(C(=O)CNc2ccc(Cl)cc2)cc1 | · | · | · | – | · | ·
CC(C)(C)c1ccc(Cn2nnc3c(=O)[nH]c(C4CCCN(C(=O)Cc5cccs5)C4)nc32)cc1 (stereo not drawn) | – | – | – | – | – | 57
c1ccn(-c2ncnc3sc4c(c23)CCCC4)c1 | – | – | 96.4 | – | – | –
CSc1cccc(NS(=O)(=O)c2ccc(F)cc2)c1 | – | – | 96 | – | – | 91
O=C(CCCC(=O)N(c1ccc2c(c1)OCCO2)C(C(=O)NC1CCCCC1)c1ccc(Cl)cc1)Nc1ccccn1 (stereo not drawn) | – | – | 54.9 | – | – | 52.1
Cc1csc(=Nc2cccnc2)n1CC1CCCCC1 | · | · | · | – | · | ·
CCOC(=O)C(CC)n1nc(C)n2c(cc3occc32)c1=O (stereo not drawn) | – | – | – | – | – | 71.2
O=c1c(Cc2ccccc2O)c(O)nc2n1CCCS2 | · | – | – | – | – | –
Cc1cc(C)n(S(=O)(=O)c2cc(C)c(C)cc2C)n1 | – | – | – | – | – | –
SMILES | cytoskel mod | CYP2C9 activ | CYP2C19 inh | E-sel TNF inh | CYP2C19 activ | CYP2C9 inhib
CCC/C=C(\CCC)C(NS(=O)(=O)c1ccc(C(F)(F)F)cc1)c1ccccc1 (stereo not drawn) | · | · | · | – | · | ·
CCn1c(=O)c(C(=O)NCc2cccnc2)c(O)c2ccccc21 | – | – | – | – | – | 72
COC(=O)C1=C(C)n2cnnc2NC1c1ccc(Cl)cc1 (stereo not drawn) | · | – | – | – | – | –
COc1ccc(CCn2c(=S)[nH]c3cc(C(=O)NCc4ccco4)ccc3c2=O)cc1OC | – | – | – | ? | – | 60
Cc1ccc(NC(=O)c2c3c(nc4ccccc24)CCC3)cc1S(=O)(=O)N(C)C | · | · | · | – | · | ·
CCn1c(=O)c2c(nc3n2CC(C)CN3CCc2ccccc2)n(C)c1=O (stereo not drawn) | – | – | – | – | – | –
O=C(Cc1ccccc1)N1CCN(C(=O)c2ccc([N+](=O)[O-])cc2)CC1 | · | · | · | – | · | ·
C=CCNC(=O)CC(=O)N/N=C/c1ccc(F)cc1 | · | · | · | – | · | ·
Cc1c(Cl)c(C(F)(F)F)nn1CC(=O)NCc1ccccc1 | – | · | · | – | · | ·
CC(C)(C)NS(=O)(=O)c1ccc(NC(=O)C(Sc2ccccc2)c2ccccc2)cc1 (stereo not drawn) | – | – | – | – | – | 63
CCCCCOC(=O)c1[nH]c2c(c1C)C(=O)CC(c1ccco1)C2 (stereo not drawn) | · | · | · | – | · | ·
CSc1nc2c(c(=O)n1-c1ccccc1)SCC2 | – | – | – | – | – | –
Cc1cc(C)c(NC(=O)Cn2cc3c(n2)CCCC3)c(C)c1 | · | – | – | – | – | –
CCCCN(CCCC)c1nc2ccccc2nc1NS(=O)(=O)c1ccc(NC(C)=O)cc1 | – | – | – | – | – | 64.2
CCN1CCN(c2nc3c(c(=O)n(C)c(=O)n3C)n2CCSc2nccc(C)n2)CC1 | – | – | – | · | – | –
O=C1c2ccccc2C(=O)N1CCCN1CCN(CCCN2C(=O)c3ccccc3C2=O)CC1 | – | · | · | – | · | ·
CC(=O)Nc1ccccc1NC(=O)C(F)(F)F | – | – | – | – | – | –
Cc1csc(=Nc2cccnc2)n1Cc1ccco1 | · | · | · | – | · | ·
CCOC(=O)C(Sc1nnc(-c2ccncc2)o1)C(C)=O (stereo not drawn) | – | · | · | – | · | ·
CCCOc1cc(C)c(S(=O)(=O)n2ccc(C)n2)cc1C | – | – | 69.9 | – | – | –
COc1ccc2c(c1OC)C(=O)N(c1cccc(C(F)(F)F)c1)C2 | – | – | – | · | – | –
O=C(CSc1nnc(-c2ccncc2)n1-c1ccccc1Cl)Nc1ccc(C(=O)O)cc1 | · | · | · | – | · | ·
O=C(c1cc(-c2ccco2)nn1-c1cccc(Cl)c1)N1CCCCC1 | – | – | 64 | – | – | 87
NC(=O)c1ccc(C(F)(F)F)n(Cc2c(Cl)cccc2Cl)c1=O | – | – | – | – | – | –
CCCC(=O)NCc1nc2ccccc2n1C | – | – | – | – | – | –
SMILES | cytoskel mod | CYP2C9 activ | CYP2C19 inh | E-sel TNF inh | CYP2C19 activ | CYP2C9 inhib
CCOc1ncccc1C(=O)OCC(=O)Nc1c(C)cc(C)cc1C | – | – | 60.0 | – | – | –
CC(=O)c1c(C)[nH]c(C(=O)NCCc2cccc(C)c2)c1C | – | – | – | · | – | –
O=C(Cn1cccc1)NC1CCCCCC1 | – | – | – | – | – | –
COC(=O)c1sc(NC(=O)COc2ccccc2OC)nc1C | – | – | – | – | – | 67
CC1CCN(C(=O)Cn2cnc3c(cnn3C(C)(C)C)c2=O)CC1 | · | · | · | – | · | ·
Cc1ccc(S(=O)(=O)N2CCOCC2)cc1C(=O)NCc1cccnc1 | – | – | – | – | – | –
O=C(c1cccnc1)N1CCN(Cc2cccc(Br)c2)CC1 | – | – | 94.3 | – | – | –
CCCOC(=O)C1=C(C)NC2=C(C(=O)CC(C)(C)C2)C1c1ccc(N(C)C)cc1 (stereo not drawn) | – | – | 85 | – | – | 80
O=c1[nH]c(=O)n(Cc2ccco2)c2c1C(C(F)(F)F)(C(F)(F)F)N=C(Cc1ccccc1)N2 | – | – | – | – | – | 76.5
CCN1CCN(C(=O)C2CC(c3ccc(F)cc3)=NO2)CC1 (stereo not drawn) | · | – | – | – | – | –
